# According to PubChem BioAssay (NCI):
# Values joined by “and” are separate entries in the source; they are usually repeats but may differ in a detail not shown here. Equal entries are not always repeated. The panel holds about 83,000 compounds, 20% with a hit somewhere; the sample as a whole holds those more often.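 How to read the values: 0–100, growth inhibition (40 = 60% inhibited); 0, no net growth; -100 to 0, cell death (-40 = 40% of starting cells died; -100 = all dead).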 Active and inactive are the calls of the source. The calls were made as follows: active = growth percent below 10; inactive = the rest.
# Test system: MDA-MB-468 breast
# Assay: NCI-60 one-dose screen, 48 h (100 = growth as untreated, 0 = no growth, -100 = all killed)
# Conditions: 10 µM unless noted
row,Compound,growth
1,COc1ccc2c(c1)[n+](=O)c(/C=C/C(=O)c1cc(OC)c(OC)c(OC)c1)c(C)n2[O-],24.9% (inactive)
2,c1ccc(-c2nnc(-c3ccccn3)s2)nc1,23.5% (inactive)
3,Cc1cc(Cl)nc(N(CCCNc2ccnc3cc(Cl)ccc23)Cc2cccs2)n1,-30.1% (active)
4,Cc1cc(NCc2cc(Nc3ccnc4cc(Cl)ccc34)ccc2F)nc(N2CCOCC2)n1,39.9% (inactive)
5,c1cc2ccc1CNCCN1CCNCc3ccc(cc3)Oc3ccc(cc3)CNCCN(CCNCc3ccc(cc3)O2)CCNCc2ccc(cc2)Oc2ccc(cc2)CNCC1,-77.6% (active)
6,COc1ccc(-c2nc([C@@H](C)Sc3nc(N)cc(N)n3)c(C)s2)cc1OCCN1CCOCC1,92.7% (inactive)
7,CCCCCCCCCOc1c(OC)cc(C2CC(=O)Nc3c2c(C)nn3-c2nc3ccccc3[nH]2)cc1OC (stereo not drawn),-55.6% (active)
8,CC(C)Cc1ccc(C(C)C(=O)NCc2ccc(Cn3c(=O)sn(CCCI)c3=O)cc2)cc1 (stereo not drawn),64.3% (inactive) and -91.8% (active)
9,Cc1cc(C(=O)c2ccc(Cl)cc2)ccc1O,96.1% (inactive)
10,COc1ccc(OC)c(Nc2nc3nonc3nc2Nc2cc(OC)ccc2OC)c1,63.1% (inactive)
11,N#CC1=C(N)OC2=C(C(=O)CCC2)C1c1ccco1 (stereo not drawn),115% (inactive)
12,Cn1ccnc1C(=O)/C=C/c1ccc(CC(=O)Nc2ccccc2)cc1,-12.9% (active)
13,COc1ccccc1NC(=O)OCC#CCOC(=O)Nc1ccccc1OC,92.6% (inactive) and 89.9% (inactive)
